The text below walks through data of PubChem BioAssay (NCATS).

Each structure is given as a SMILES string. Activity calls are given as the source filed them. The call rests on the fitted dose curve; in most records, active means well fitted curve in the direction sought with a large enough effect; inactive means no such curve, though single readings can be large or run the other way.

A short description of this assay: qHTS for small molecule inhibitors of Yes1 kinase: Counter Assay (AID 686950).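 Further: no kinase present so only ADP-Glo detection of a fixed ADP amount is tested; luminescence from ADP-Glo reporting ADP in a fixed ATP and ADP mixture.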 Particulars: series mostly up to 76.9 µM. The gist of the method:
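Measuring interference with ADP-Glo, the assay ran 60 min at room temperature on an ATP/ADP mix lacking enzyme. Values were normalized to ATP-plus-ADP (maximum) and ATP-only (minimum) DMSO controls.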
In general terms: Quantitative high-throughput screening tests each substance at several concentrations.
On to `CS(=O)(=O)CCNCc1ccc(-c2ccc3ncnc(Nc4ccc(OCc5cccc(C(F)(F)F)c5)cc4)c3c2)o1`, for which the compound was classed as inactive.

Take `COc1cc2c(cc1Nc1nc(Nc3ccsc3C(N)=O)c3cc[nH]c3n1)N(C(=O)CN(C)C)CCC2(C)C`: the compound was called inactive.

Regarding `CCCN1CCC(Oc2cc(Nc3nc(Nc4cccc(F)c4C(N)=O)c4cc[nH]c4n3)c(OC)cc2Cl)CC1`, the compound was called inactive.

For `CS(=O)(=O)Nc1ccc(-c2cc(-c3ccccc3)cc(C(N)=O)c2N)cc1`, the compound was classed as inactive.

`c1cnn2ncc(-c3ccnc(NCCCN4CCOCC4)n3)c2c1`: the outcome was inactive.

With `NC(=O)c1sc(-n2cnc3ccc(C(F)(F)F)cc32)cc1OCc1ccccc1Br`, the compound was classed as inactive.

Consider `Fc1ccc(-c2ncn(C3CCNCC3)c2-c2ccnc(Oc3ccc4c(c3)OCO4)n2)cc1`, for which the compound was called inactive.

In the case of `CNC(=O)c1cncc(C=Cc2c(C)cccc2C)c1`, the call was inactive.

Consider `COc1cc(C=NNc2ncnc3c2cnn3Cc2ccccc2)ccc1O`, for which the compound was classed as inactive.

For `COc1ccccc1Oc1nccc(-c2c(-c3ccc(F)cc3)ncn2C2CCNCC2)n1`, the compound was called inactive.

With `CCOc1ccc2c(-c3ccnc(Nc4cc(OC)cc(C(F)(F)F)c4)n3)cnn2n1`, the compound was classed as inactive.

As for `CC(Oc1cc(-n2cnc3ccc(OCC4CCN(C)CC4)cc32)sc1C(N)=O)c1ccccc1C(F)(F)F` (stereo not given), the compound was called inactive.

In the case of `COc1cccc(-n2ncc3c(NN=Cc4ccc(C)cc4)ncnc32)c1`, the compound was classed as inactive.

Consider `CC1=C(C(=O)Nc2ccc3[nH]ncc3c2)C(c2ccc(F)cc2)N=C(c2ccc(C(F)(F)F)nc2)N1` (stereo not given), for which the result was inactive.

On to `CCN1CCC(C(=O)Nc2n[nH]c3nnc(-c4cccc(F)c4F)cc23)CC1`, for which the compound was classed as inactive.

Consider `CNC(=O)c1cncc(C=Cc2ccccc2C)c1`, for which the call was inactive.

With `O=C1NC(=O)C(c2ccccc2Cl)=C1Nc1cc(Cl)c(O)c(Cl)c1`, the compound was called inactive.

Consider `NS(=O)(=O)c1ccc(N=Nc2c(=O)[nH]c3ccc4[nH]cccc4c23)cc1`, for which the result was inactive.

For the compound `CS(=O)(=O)CCNCc1ccc(-c2ccc3ncnc(Nc4ccc(OCc5ccccc5)c(Br)c4)c3c2)o1`, the outcome was inactive.

As to `COc1ccc2ncn(-c3cc(OC(C)c4ccccc4Cl)c(C(N)=O)s3)c2c1` (stereo not given), the compound was classed as inactive.

As to `CCCN(CCS(C)(=O)=O)Cc1ccc(-c2ccc3ncnc(Nc4ccc(OCc5cccc(F)c5)c(Cl)c4)c3c2)o1`, the result was inactive.

For the compound `CC(Oc1cc(-n2cnc3ccc(OCC(O)CO)cc32)sc1C(N)=O)c1ccccc1Cl` (stereo not given), the compound was called inactive.

Consider `CCn1c(-c2nonc2N)nc2c(C#CC(C)(C)O)nc(OCC(N)c3ccccc3)cc21` (stereo not given), for which the compound was classed as inactive.

For the compound `CCc1cccc(CC)c1C=Cc1cncc(C(=O)NC)c1`, the compound was classed as inactive.

As to `COc1ccc(CNC(=O)c2ccc(-c3cc(-c4nnc(C)o4)ccc3C)cc2)cc1`, the call was inactive.

For the compound `COc1cc(Nc2ncc(-c3ccccc3)o2)cc(OC)c1OC`, the call was inactive.

In the case of `FC(F)(F)c1cccc(Nc2nccc(-c3cnn4nc(-c5ccccc5)ccc34)n2)c1`, the compound was classed as inactive.

As to `O=C1NC(=O)C(c2cccc([N+](=O)[O-])c2)=C1Nc1cc(Cl)c(O)c(Cl)c1`, the result was inactive.

Consider `N#Cc1c(NC(=O)c2ccc(F)cc2)sc2c1CCCC2`, for which the compound was called inactive.

For the compound `CCN1CCC(CC(=O)Nc2n[nH]c3nnc(-c4cccc(F)c4F)cc23)CC1`, the result was inactive.

On to `O=C(Nc1ccc(Oc2ccc3nc(NC(=O)c4ccco4)[nH]c3c2)cc1)Nc1cc(C(F)(F)F)ccc1F`, for which the result was inactive.

Take `CN(C)CCOc1ccc(-c2cc(-c3ccc4c(c3)CCC4=NO)c(-c3ccncc3)o2)cc1`: the compound was called inactive.

As for `COC(=O)Nc1nc2ccc(Oc3ccc(NC(=O)Nc4cccc(Br)c4)cc3)cc2[nH]1`, the compound was called inactive.

Turning to `CCCNc1cccc(-n2ncc3c(NN=Cc4ccncc4)ncnc32)c1`, the call was inactive.

For `N#Cc1cccc(Nc2nccc(-c3cnn4ncccc34)n2)c1`, the call was inactive.

Regarding `CNC(=O)c1ncccc1Nc1nc(Nc2cc3c(cc2OC)CCCN3C(=O)CN(C)C)nc2[nH]ccc12`, the result was inactive.

As to `Cc1ccc(NC(=O)CC2CC2)cc1-c1ccc(C(=O)NCC2CC2)cc1`, the result was inactive.

Regarding `CCS(=O)(=O)c1ccc(OC)c(Nc2ncc(-c3ccccc3Cl)o2)c1`, the result was inactive.

Regarding `O=C(Nc1ccc(Oc2ccc3nc(NC(=O)c4ccccc4)[nH]c3c2)cc1)Nc1cc(C(F)(F)F)ccc1F`, the outcome was inactive.

In the case of `NS(=O)(=O)c1ccc(-c2cc3ccncc3cc2OCc2ccccc2)cc1`, the compound was called inactive.
